Our source for the outcome and Potency values is PubChem BioAssay (NCATS).

Unmarked numbers belong to inactive results. Records with an inconclusive call do not appear. Activity calls are given as the source filed them. Unless noted, calls follow the shape of the dose curve; as a rule, active = well fitted curve in the direction sought with a large enough effect; inconclusive = small, poorly fitted or top-dose-only effect, or another doubt; inactive = no such curve, though single readings can be large; an effect the other way counts as inactive or inconclusive.

A short description of assay [1]: Natriuretic polypeptide receptor (hNpr1) antagonism - Pilot counterscreen GloSensor control cell line (AID 1347045; calls by dose curve; also: series mostly up to about 38 µM). The method, boiled down: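 HEK293 cells carrying the GloSensor cGMP sensor (GIP/pGS-40F) were loaded with 2% GloSensor reagent for 2 h, exposed to compounds for 30 min, and then stimulated with 50 uM sodium nitroprusside for 20 min at room temperature.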

Assay [2] has as its target Atrial natriuretic peptide receptor 2 (Homo sapiens) (UniProt P20594). The assay is described as follows: Natriuretic polypeptide receptor (hNpr2) antagonism - Pilot subtype selectivity assay (AID 1347050; calls by dose curve; also: potency is read from the fitted curve at half-maximal effect). The method, boiled down: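 cGMP-sensor HEK293/hNpr2 cells; 2% GloSensor reagent 2 h RT; compounds 30 min; baseline luminescence read; 1 nM hNppC agonist 20 min RT; final luminescence read by CCD camera. Antagonism = reduced post-agonist signal.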

Assay [3] in a line: NS1 protein of Zika virus - qHTS assay to identify small molecule inhibitors in human HEK 293 cells (AID 1347053). Also: series mostly up to about 46 µM; nearly all actives have a fitted effect of over 55% in size. The method, boiled down:
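Inhibition of NS1 expression was scored in HEK 293 cells given compound 1 h ahead of MR766 virus (MOI = 0.5). Following 24 h at 37 C, two anti-NS1 antibodies generated a TR-FRET signal, scaled between uninfected and infected controls.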

The target of assay [4] is T1, Tyrosine-protein phosphatase non-receptor type substrate 1 (Homo sapiens) + Leukocyte surface antigen CD47 (Homo sapiens) (UniProt P78324+Q08722). Kind of assay: CD47-SIRPalpha protein protein interaction - LANCE assay qHTS validation (AID 1347057; active = well fitted curve in the direction sought with a large enough effect in the signal ratio, with a control signal flat, not every such curve was filed as active; the % refers to the signal ratio; also: series mostly up to about 38 µM). The method, boiled down:
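First, His-tagged CD47 and Eu-labelled anti-His antibody met the compound for 30 min; next, site-specifically biotinylated SIRPalpha was added for 30 min; finally streptavidin-APC was added before reading the TR-FRET ratio.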

Assay [5] concerns the target Parathyroid hormone/parathyroid hormone-related peptide receptor (Homo sapiens) (UniProt Q03431). Kind of assay: qHTS for PTHR1 Agonists: Optimization Screen against the NCGC LOPAC library (AID 1347079).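 Also: GloSensor cAMP luminescence in HEK-293 GP2 cells expressing human PTHR1 with IBMX.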 An outline of the steps: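 Compounds were tested across a qHTS titration. PTHR1-expressing GP2 cells report cAMP rises via GloSensor luminescence after 1 hr compound exposure at 37C with IBMX present.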

Assay [6] in a line: qHTS of pediatric cancer cell lines to identify multiple opportunities for drug repurposing: Primary screen for TC32 cells (AID 1347089). Also: nearly all actives have a fitted effect of over 60% in size. Also: potency is read from the fitted curve at half-maximal effect. An outline of the steps: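 TC32 cells, 500-1,000/well in growth medium, compound-treated 48 h at 37 °C; viability from CellTiter-Glo luminescence. Primary screen: MIPE 11-point (0.78 nM–46 µM final), NPC 8-point (0.59 nM–46 µM final); confirmatory at 11-point dilutions.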

Assay [7] in a line: qHTS of pediatric cancer cell lines to identify multiple opportunities for drug repurposing: Primary screen for DAOY cells (AID 1347090). Also: series mostly up to about 46 µM; nearly all actives have a fitted effect of over 55% in size. An outline of the steps:
(§1)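 Eight- or eleven-point concentration series, 48 h treatment at 37 degrees C in growth media; readout CellTiter-Glo luminescence. Potency and efficacy were taken from the concentration-response curves.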

Assay [8] is described as follows: qHTS of pediatric cancer cell lines to identify multiple opportunities for drug repurposing: Primary screen for SJ-GBM2 cells (AID 1347091). Also: potency is read from the fitted curve at half-maximal effect. The method, boiled down: as §1
A short description of assay [9]: qHTS of pediatric cancer cell lines to identify multiple opportunities for drug repurposing: Primary screen for A673 cells (AID 1347092). Also: nearly all actives have a fitted effect of over 45% in size. Also: potency is read from the fitted curve at half-maximal effect. The method, boiled down: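 A673 cells (500-1,000 cells/well) were treated 48 hours at 37 degrees C with compounds at 11-point (0.78 nM to 46 µM) or 8-point (0.59 nM to 46 µM) dilutions. Viability read by CellTiter-Glo luminescence; concentration-response curves fitted.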

Assay [10] is described as follows: qHTS of pediatric cancer cell lines to identify multiple opportunities for drug repurposing: Primary screen for NB-EBc1 cells (AID 1347095). The method, boiled down:
(§2)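 Quantitative HTS format: each compound titrated (MIPE 11 points from 0.78 nM, NPC 8 points from 0.59 nM) onto cells plated 5 hours earlier. After 48 h at 37 degrees C, CellTiter-Glo luminescence was recorded.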

Assay [11] is described as follows: qHTS of pediatric cancer cell lines to identify multiple opportunities for drug repurposing: Primary screen for U-2 OS cells (AID 1347096). Also: nearly all actives have a fitted effect of over 50% in size. Also: potency is read from the fitted curve at half-maximal effect. The method, boiled down: (§3)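 Cells (500-1,000/well) in growth media were settled 5 h at 37 degrees C, then given compounds for 48 h. Viability was read as CellTiter-Glo luminescence. Primary runs used MIPE at 11 points (0.78 nM-46 µM) and NPC at 8 points (0.59 nM-46 µM); follow-ups used 11 points.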

A short description of assay [12]: qHTS of pediatric cancer cell lines to identify multiple opportunities for drug repurposing: Primary screen for SK-N-SH cells (AID 1347098). Also: nearly all actives have a fitted effect of over 65% in size. Also: potency is read from the fitted curve at half-maximal effect. An outline of the steps: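 Cells (500-1,000/well) rested 5 h, then received compounds for 48 h; metabolically active cells were measured by CellTiter-Glo luminescence. Final concentrations spanned up to 46 µM (MIPE, 11-point) or 0.59 nM-46 µM (NPC, 8-point) in primary screens, 11-point in follow-ups.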

Assay [13] in a line: qHTS of pediatric cancer cell lines to identify multiple opportunities for drug repurposing: Primary screen for LAN-5 cells (AID 1347100). Also: potency is read from the fitted curve at half-maximal effect. An outline of the steps:
as §3

The nature of assay [14]: qHTS of pediatric cancer cell lines to identify multiple opportunities for drug repurposing: Primary screen for BT-37 cells (AID 1347094). Also: potency is read from the fitted curve at half-maximal effect. The method, boiled down:
as §2

Assay [15] is described as follows: qHTS of pediatric cancer cell lines to identify multiple opportunities for drug repurposing: Primary screen for Saos-2 cells (AID 1347097). Also: nearly all actives have a fitted effect of over 40% in size. Also: potency is read from the fitted curve at half-maximal effect. The method, boiled down: as §2
Assay [16] in a line: qHTS of pediatric cancer cell lines to identify multiple opportunities for drug repurposing: Primary screen for NB1643 cells (AID 1347099). Also: nearly all actives have a fitted effect of over 50% in size. The method, boiled down:
as §2

Assay [17] in a line: qHTS of pediatric cancer cell lines to identify multiple opportunities for drug repurposing: Primary screen for SK-N-MC cells (AID 1347093). Also: potency is read from the fitted curve at half-maximal effect. The method, boiled down:
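Metabolically active cells were quantified by ATP-dependent luminescence (CellTiter-Glo, 15 min at room temperature) following 48 h treatment. Cells had been plated at 500-1,000 per well and settled for 5 h beforehand.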

For assay [18], the target named is T1, Tyrosine-protein phosphatase non-receptor type substrate 1 (Homo sapiens) + Leukocyte surface antigen CD47 (Homo sapiens). The assay is described as follows: CD47-SIRPalpha protein protein interaction - Alpha assay qHTS validation (AID 1347059).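 Also: bead proximity luminescence from CD47 binding SIRPalpha after compound preincubation with SIRPalpha.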 The method, boiled down: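 Soluble extracellular domains: Avi-tag biotinylated SIRPalpha (25 nM) preincubated 30 min RT with compound, then 6His-CD47 (12.5 nM) 30 min; Ni-NTA acceptor and streptavidin donor beads (10 ug/mL) 30 min, AlphaScreen read. PBS pH 7.4, 0.05% IGEPAL.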

T1 sequence (P78324 whole entry, looked up): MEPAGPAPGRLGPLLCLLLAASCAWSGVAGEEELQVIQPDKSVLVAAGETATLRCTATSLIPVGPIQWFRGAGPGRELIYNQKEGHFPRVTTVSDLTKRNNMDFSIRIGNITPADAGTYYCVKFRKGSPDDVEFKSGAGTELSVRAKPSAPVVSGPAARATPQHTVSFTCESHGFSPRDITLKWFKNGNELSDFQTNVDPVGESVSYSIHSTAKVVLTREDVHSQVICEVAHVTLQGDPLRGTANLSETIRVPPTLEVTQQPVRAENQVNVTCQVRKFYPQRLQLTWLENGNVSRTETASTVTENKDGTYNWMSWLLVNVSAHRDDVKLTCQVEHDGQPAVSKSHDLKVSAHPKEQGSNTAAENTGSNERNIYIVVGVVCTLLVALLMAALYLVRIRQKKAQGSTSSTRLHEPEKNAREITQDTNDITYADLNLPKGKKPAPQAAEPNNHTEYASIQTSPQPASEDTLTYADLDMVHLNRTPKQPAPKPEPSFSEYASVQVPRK
T1 sequence (Q08722 whole entry, looked up): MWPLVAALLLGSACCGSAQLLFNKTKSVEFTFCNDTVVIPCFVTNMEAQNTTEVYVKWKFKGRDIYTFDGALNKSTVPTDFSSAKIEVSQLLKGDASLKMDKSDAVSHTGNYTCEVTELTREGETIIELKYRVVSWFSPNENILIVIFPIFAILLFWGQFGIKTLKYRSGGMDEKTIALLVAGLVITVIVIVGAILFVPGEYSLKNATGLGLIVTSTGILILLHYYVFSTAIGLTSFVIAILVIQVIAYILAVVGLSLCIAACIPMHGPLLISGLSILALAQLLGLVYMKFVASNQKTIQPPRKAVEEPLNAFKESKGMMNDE
Chain of Parathyroid hormone/parathyroid hormone-related peptide receptor (Homo sapiens) (Q03431 whole entry, looked up): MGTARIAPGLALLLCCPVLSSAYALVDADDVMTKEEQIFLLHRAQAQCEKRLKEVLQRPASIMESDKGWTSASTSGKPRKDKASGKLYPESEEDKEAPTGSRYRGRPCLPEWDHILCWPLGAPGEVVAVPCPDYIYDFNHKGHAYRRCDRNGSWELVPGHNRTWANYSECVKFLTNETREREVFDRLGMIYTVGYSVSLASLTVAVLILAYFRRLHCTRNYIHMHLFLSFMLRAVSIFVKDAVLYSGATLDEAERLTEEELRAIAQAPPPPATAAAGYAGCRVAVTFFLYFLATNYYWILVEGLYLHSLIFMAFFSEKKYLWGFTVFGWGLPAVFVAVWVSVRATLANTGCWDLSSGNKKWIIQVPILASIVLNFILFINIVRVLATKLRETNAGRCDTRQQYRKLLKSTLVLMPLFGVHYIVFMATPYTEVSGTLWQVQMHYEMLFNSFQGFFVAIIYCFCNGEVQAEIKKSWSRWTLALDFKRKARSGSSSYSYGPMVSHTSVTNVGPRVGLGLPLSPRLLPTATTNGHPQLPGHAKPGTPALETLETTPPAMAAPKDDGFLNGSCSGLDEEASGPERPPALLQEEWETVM
Chain of Atrial natriuretic peptide receptor 2 (Homo sapiens) (P20594 whole entry, looked up): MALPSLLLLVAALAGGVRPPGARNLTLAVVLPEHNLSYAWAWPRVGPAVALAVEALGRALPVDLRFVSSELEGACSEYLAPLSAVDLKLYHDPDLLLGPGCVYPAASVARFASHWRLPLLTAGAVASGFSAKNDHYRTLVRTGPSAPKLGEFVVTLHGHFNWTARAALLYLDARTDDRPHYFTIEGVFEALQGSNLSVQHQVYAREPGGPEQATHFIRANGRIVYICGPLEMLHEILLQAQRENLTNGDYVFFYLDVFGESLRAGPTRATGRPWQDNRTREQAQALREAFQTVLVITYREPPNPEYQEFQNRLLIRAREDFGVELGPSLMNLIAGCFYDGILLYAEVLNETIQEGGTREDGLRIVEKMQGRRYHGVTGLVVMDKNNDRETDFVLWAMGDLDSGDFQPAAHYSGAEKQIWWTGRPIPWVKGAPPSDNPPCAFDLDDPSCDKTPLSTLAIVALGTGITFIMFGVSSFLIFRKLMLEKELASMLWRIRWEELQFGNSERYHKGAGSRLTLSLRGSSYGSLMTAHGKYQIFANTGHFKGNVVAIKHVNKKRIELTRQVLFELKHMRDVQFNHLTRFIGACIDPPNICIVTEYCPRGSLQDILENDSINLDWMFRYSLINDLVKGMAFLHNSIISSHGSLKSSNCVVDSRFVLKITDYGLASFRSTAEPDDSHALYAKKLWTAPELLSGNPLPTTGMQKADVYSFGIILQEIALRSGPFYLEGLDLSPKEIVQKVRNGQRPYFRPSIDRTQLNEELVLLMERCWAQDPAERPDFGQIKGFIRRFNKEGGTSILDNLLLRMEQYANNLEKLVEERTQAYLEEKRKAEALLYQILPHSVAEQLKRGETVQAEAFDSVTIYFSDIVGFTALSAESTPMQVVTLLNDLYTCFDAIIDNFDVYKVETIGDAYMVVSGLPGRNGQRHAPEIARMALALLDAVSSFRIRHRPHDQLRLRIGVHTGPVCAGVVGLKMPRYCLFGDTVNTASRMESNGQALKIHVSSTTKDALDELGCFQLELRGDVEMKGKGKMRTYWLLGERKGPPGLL

Turning to `CC(=O)OCC(=O)[C@@]1(O)CC[C@H]2[C@@H]3CCC4=CC(=O)CC[C@]4(C)[C@H]3C(=O)C[C@@]21C`, the compound was called inactive in assay [1] and in assay [4]. Moreover, the Potency entry in [2], in assay [3], in assay [5], in assay [6], in [7] and in assay [8] was “inactive” throughout. The Potency result in [9], in assay [10], in assay [11], in assay [12] and in assay [13] was “inactive” in each case.
`CN(C)CCOC(C)(c1ccccc1)c1ccccn1` (centres undefined): the compound was classed as inactive in assay [1] and in [4]. Also, the Potency entry in assay [2], in assay [3], in assay [5], in assay [6], in [7] and in assay [8] was “inactive” in each case. The Potency entry in assay [9], in assay [14], in assay [10], in [11], in assay [15] and in assay [12] was “inactive” each time. Besides, the Potency entry in [16] and in assay [13] was “inactive” in each case.
In the case of `CC(C)(C)c1onc(OCP(=O)(O)O)c1CC(N)C(=O)O` (centres undefined), the result in [1] and in assay [4] was inactive. Moreover, the Potency entry in assay [2], in assay [3] and in assay [5] was “inactive” each time.
Consider `C[C@]12CC[C@@H]3c4ccc(O)cc4CC[C@H]3[C@@H]1CCC2=O`, for which the result in [1] and in assay [4] was inactive. Also, the Potency result in [2], in [3], in assay [5], in assay [6], in [7] and in assay [8] was “inactive” throughout. The Potency result in assay [9], in assay [14], in [10], in [11], in [12] and in assay [16] was “inactive” each time. Also, in [13], the Potency entry is “inactive”.
Regarding `O=C1NC(=O)[C@@]2(CCOc3ccc(F)cc32)N1`, the Potency entry in assay [3], in [6], in [7], in [8], in assay [9] and in assay [17] was “inactive” each time. For the same compound, the Potency result in assay [14], in assay [10], in assay [11], in [15], in assay [12] and in assay [16] was “inactive” throughout. For the same compound, the Potency entry in assay [13] is “inactive”. Moreover, the result in assay [4] was inactive.
Take `CCN(CC)CCNC(=O)c1c(C)[nH]c(/C=C2\C(=O)Nc3ccc(F)cc32)c1C`: the Potency in [6] was 8.36 µM (active); in assay [8] it was 11.9 µM (active); in assay [9], 10.6 µM (active); in assay [17], 2.37 µM (active); in [14], 17.4 µM (active); in [11] it was 21.1 µM (active). Moreover, the Potency in assay [15] is 21.1 µM (active); in assay [13], 11.9 µM (active). Also, the Potency result in [12] is “inactive”.
In the case of `C[C@]12C[C@H](O)[C@H]3[C@@H](CCC4=CC(=O)CC[C@@]43C)[C@@H]1CC[C@@H]2C(=O)CO`, the call in assay [1], in [4] and in assay [18] was inactive. Besides, the Potency entry in [2], in assay [3], in assay [5], in assay [8], in assay [9] and in assay [17] was “inactive” each time. Moreover, the Potency entry in assay [14], in assay [10], in assay [11], in assay [15], in assay [12] and in assay [16] was “inactive” each time. Further, the Potency result in assay [13] was “inactive”.
As for `CC(C)(C)[C@]1(O)CCN2C[C@H]3c4ccccc4CCc4cccc(c43)[C@@H]2C1`, the result in [1] and in assay [4] was inactive. Also, the Potency result in [2], in assay [3] and in assay [5] was “inactive” throughout.
`COC(=O)C1=C(C)NC(C)=C(C(=O)OC)C1c1ccccc1[N+](=O)[O-]`: the Potency in assay [2] was 13.1 µM (active); in assay [12], 21.7 µM (active). In addition, the Potency result in assay [3], in [5], in assay [6], in assay [8], in assay [9] and in assay [14] was “inactive” each time. The Potency entry in assay [11], in assay [15], in assay [16] and in assay [13] was “inactive” each time. Moreover, the result in assay [4] was inactive.
Take `CN(C)CCC=C1c2ccccc2CCc2ccccc21`: the call in [1] and in assay [4] was inactive. Further, the Potency result in [3], in [5], in assay [6], in [7], in assay [11] and in assay [16] was “inactive” in each case.
In the case of `NC(=O)N/N=C/c1ccc([N+](=O)[O-])o1`, the Potency entry in assay [3], in assay [7], in assay [8], in assay [17], in assay [10] and in [11] was “inactive” in each case. The Potency result in [15], in assay [12], in assay [16] and in assay [13] was “inactive” throughout.
